# Laboratory results taken from the supplement of paper PMC8728848.
# This is one part of a sample in which the strongest signals are shown more often than they occur.
# B1: Actd5 (Actinidia), P84527 (protein)
# chain: ISSCNGPCRDLNDCDGQLICIKGKCNDDPQVGTHICRGTTHSHQPGGCKPSGTLTCRGKSYPTYDCSPPVTSSTPAKLTNNDFSEGGDDGGPSECDESYHNNNERIVALSTGWYNGGSRCGKMIRITASNGKSVSAKVVDECDSRHGCDKEHAGQPPCRNNIVDGSNAVWSALGLDKNVGVVDITWSMA
# Assays:
# Test in all cases: glycan array binding signal (z-score within array); higher = stronger binding
# Conditions in all cases: glycan notation: IUPAC condensed, linker removed
# Fuc(a1-2)Gal(b1-4)Glc = molecular target: Fuc(a1-2)Gal(b1-4)Glc
# Summary of the method: (§1)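 Columns mapping to the same glycan were averaged after glycan names were converted to IUPAC-condensed notation. The data come from 3228 arrays in the Consortium for Functional Glycomics database, limited to those with an available protein sequence. Binding is reported as a within-array Z-score averaged across arrays of one protein sequence and across linkers.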
# [1] = molecular target: Fuc(a1-2)[GalNAc(a1-3)]Gal(b1-3)GalNAc(b1-3)Gal(a1-4)Gal(b1-4)Glc
# Summary of the method: as §1
# [2] = molecular target: Fuc(a1-2)[GalNAc(a1-3)]Gal(b1-3)GlcNAc(b1-2)Man(a1-3)[Fuc(a1-2)[GalNAc(a1-3)]Gal(b1-3)GlcNAc(b1-2)Man(a1-6)]Man(b1-4)GlcNAc(b1-4)GlcNAc
# Summary of the method: as §1
# [3] = molecular target: Fuc(a1-2)[GalNAc(a1-3)]Gal(b1-3)GlcNAc(b1-2)Man(a1-3)[Fuc(a1-2)[GalNAc(a1-3)]Gal(b1-3)GlcNAc(b1-2)Man(a1-6)]Man(b1-4)GlcNAc(b1-4)[Fuc(a1-6)]GlcNAc
# Summary of the method: as §1
# [4] = molecular target: Fuc(a1-2)[GalNAc(a1-3)]Gal(b1-4)GlcNAc(b1-6)GalNAc
# Summary of the method: as §1
# Fuc(a1-3)GlcNAc = molecular target: Fuc(a1-3)GlcNAc
# Summary of the method: as §1
# [5] = molecular target: Fuc(a1-3)[Gal(b1-4)]GlcNAc(b1-3)Gal(b1-4)[Fuc(a1-3)]GlcNAc(b1-3)Gal(b1-4)[Fuc(a1-3)]GlcNAc
# Summary of the method: as §1
# [6] = molecular target: Fuc(a1-3)[Gal(b1-4)]GlcNAc6S
# Summary of the method: as §1
# [7] = molecular target: Fuc(a1-3)[GalNAc(b1-4)]GlcNAc6S
# Summary of the method: as §1
# Gal(a1-3)Gal = molecular target: Gal(a1-3)Gal
# Summary of the method: as §1
# Gal(a1-3)Gal(b1-4)GlcNAc = molecular target: Gal(a1-3)Gal(b1-4)GlcNAc
# Summary of the method: as §1
# [8] = molecular target: Gal(a1-3)Gal(b1-4)[Fuc(a1-3)]GlcNAc(b1-2)Man(a1-3)[Gal(a1-3)Gal(b1-4)[Fuc(a1-3)]GlcNAc(b1-2)Man(a1-6)]Man(b1-4)GlcNAc(b1-4)GlcNAc
# Summary of the method: as §1
# [9] = molecular target: Gal(b1-3)GalNAc(a1-3)[Fuc(a1-2)]Gal(b1-4)Glc
# Summary of the method: as §1
# [10] = molecular target: Gal(b1-3)GlcNAc(b1-6)GalNAc
# Summary of the method: as §1
# [11] = molecular target: Gal(b1-3)[GlcNAc(b1-6)]GalNAc
# Summary of the method: as §1
# [12] = molecular target: Gal(b1-3)[Neu5Ac(a2-6)]GalNAc
# Summary of the method: as §1
# [13] = molecular target: Gal(b1-4)GlcNAc(a1-6)Gal(b1-4)GlcNAc
# Summary of the method: as §1
# [14] = molecular target: Gal(b1-4)GlcNAc(b1-2)[Gal(b1-4)GlcNAc(b1-4)]Man(a1-3)[Gal(b1-4)GlcNAc(b1-2)Man(a1-6)]Man(b1-4)GlcNAc(b1-4)GlcNAc
# Summary of the method: as §1
# [15] = molecular target: Gal(b1-4)GlcNAc(b1-2)[Gal(b1-4)GlcNAc(b1-6)]Man(a1-6)[GlcNAc(b1-4)][Gal(b1-4)GlcNAc(b1-2)Man(a1-3)]Man(b1-4)GlcNAc(b1-4)GlcNAc
# Summary of the method: as §1
# [16] = molecular target: Gal(b1-4)GlcNAc(b1-3)Gal(b1-3)GlcNAc
# Summary of the method: as §1
# [17] = molecular target: Gal(b1-4)GlcNAc(b1-3)Gal(b1-4)GlcNAc(b1-2)Man(a1-3)[Gal(b1-4)GlcNAc(b1-3)Gal(b1-4)GlcNAc(b1-2)Man(a1-6)]Man(b1-4)GlcNAc(b1-4)GlcNAc
# Summary of the method: as §1
# [18] = molecular target: Gal(b1-4)GlcNAc(b1-3)Gal(b1-4)GlcNAc(b1-3)Gal(b1-4)GlcNAc(b1-3)Gal(b1-4)GlcNAc(b1-3)Gal(b1-4)GlcNAc(b1-2)[Gal(b1-4)GlcNAc(b1-3)Gal(b1-4)GlcNAc(b1-3)Gal(b1-4)GlcNAc(b1-3)Gal(b1-4)GlcNAc(b1-3)Gal(b1-4)GlcNAc(b1-6)]Man(a1-6)[Gal(b1-4)GlcNAc(b1-3)Gal(b1-4)GlcNAc(b1-3)Gal(b1-4)GlcNAc(b1-3)Gal(b1-4)GlcNAc(b1-3)Gal(b1-4)GlcNAc(b1-2)Man(a1-3)]Man(b1-4)GlcNAc(b1-4)[Fuc(a1-6)]GlcNAc
# Summary of the method: as §1
# [19] = molecular target: Gal(b1-4)GlcNAc(b1-3)Gal(b1-4)GlcNAc(b1-3)GalNAc
# Summary of the method: as §1
# [20] = molecular target: Gal(b1-4)GlcNAc(b1-3)Gal(b1-4)GlcNAc(b1-3)[Gal(b1-4)GlcNAc(b1-3)Gal(b1-4)GlcNAc(b1-6)]GalNAc
# Summary of the method: as §1
# [21] = molecular target: Gal(b1-4)GlcNAc(b1-6)[Gal(b1-4)GlcNAc(b1-3)]GalNAc
# Summary of the method: as §1
# Gal(b1-4)GlcNAc6P = molecular target: Gal(b1-4)GlcNAc6P
# Summary of the method: as §1
# [22] = molecular target: Gal3S(b1-4)[Fuc(a1-3)]GlcNAc
# Summary of the method: as §1
# Gal3S6S(b1-4)GlcNAc = molecular target: Gal3S6S(b1-4)GlcNAc
# Summary of the method: as §1
# GalNAc(b1-4)GlcNAc6S = molecular target: GalNAc(b1-4)GlcNAc6S
# Summary of the method: as §1
# GalNAc4S6S(b1-4)GlcNAc = molecular target: GalNAc4S6S(b1-4)GlcNAc
# Summary of the method: as §1
binder,measurement,setting,value
B1,glycan array binding signal (z-score),Fuc(a1-2)Gal(b1-4)Glc,-1.21
same,glycan array binding signal (z-score),[1],-0.038
same,glycan array binding signal (z-score),[2],0.017
same,glycan array binding signal (z-score),[3],1.21
same,glycan array binding signal (z-score),[4],-0.865
same,glycan array binding signal (z-score),Fuc(a1-3)GlcNAc,-0.676
same,glycan array binding signal (z-score),[5],-0.828
same,glycan array binding signal (z-score),[6],0.273
same,glycan array binding signal (z-score),[7],-1.21
same,glycan array binding signal (z-score),Gal(a1-3)Gal,-0.145
same,glycan array binding signal (z-score),Gal(a1-3)Gal(b1-4)GlcNAc,0.17
same,glycan array binding signal (z-score),[8],2.94
same,glycan array binding signal (z-score),[9],-0.318
same,glycan array binding signal (z-score),[10],-0.821
same,glycan array binding signal (z-score),[11],-0.2
same,glycan array binding signal (z-score),[12],-1.12
same,glycan array binding signal (z-score),[13],-0.614
same,glycan array binding signal (z-score),[14],0.256
same,glycan array binding signal (z-score),[15],0
same,glycan array binding signal (z-score),[16],-0.59
same,glycan array binding signal (z-score),[17],3.9
same,glycan array binding signal (z-score),[18],0.644
same,glycan array binding signal (z-score),[19],2.99
same,glycan array binding signal (z-score),[20],2.99
same,glycan array binding signal (z-score),[21],-0.2
same,glycan array binding signal (z-score),Gal(b1-4)GlcNAc6P,-1.05
same,glycan array binding signal (z-score),[22],-0.319
same,glycan array binding signal (z-score),Gal3S6S(b1-4)GlcNAc,0.094
same,glycan array binding signal (z-score),GalNAc(b1-4)GlcNAc6S,-0.111
same,glycan array binding signal (z-score),GalNAc4S6S(b1-4)GlcNAc,-0.058
